Screening data as filed in PubChem BioAssay.
Rows were chosen to be rich in hits. Some 0.8% of all compounds tested hit in one or more screens of this group.
TRHR agonist-1: activates the human TRH receptor; P34981; TRHR cells, calcium flux fluo-8, FDSS agonist mode; activation, % at 2 µM; 360,000 compounds, 0.18% hits; in the data active means activation above about 30%; further: 0% is about no effect
Target sequence (P34981 whole entry, looked up): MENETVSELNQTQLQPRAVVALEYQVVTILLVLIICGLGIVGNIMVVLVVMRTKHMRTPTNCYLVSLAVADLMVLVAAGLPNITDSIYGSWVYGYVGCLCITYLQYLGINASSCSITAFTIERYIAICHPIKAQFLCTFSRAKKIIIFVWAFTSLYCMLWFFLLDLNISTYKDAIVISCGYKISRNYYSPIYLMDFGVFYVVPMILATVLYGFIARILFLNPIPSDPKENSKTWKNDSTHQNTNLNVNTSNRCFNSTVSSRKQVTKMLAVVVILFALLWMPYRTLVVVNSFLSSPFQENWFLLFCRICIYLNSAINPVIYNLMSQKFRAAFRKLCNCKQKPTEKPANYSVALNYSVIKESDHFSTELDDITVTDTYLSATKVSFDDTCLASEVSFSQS
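TRHR-expressing cells, plated overnight in medium with 10% serum, were loaded with fluo-8 calcium dye at room temperature. After a 10 s baseline, library compound was pin-added and calcium release was recorded kinetically (ex 480/em 530) as agonist response.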
TRHR enhancer-1: allosteric enhancers of human TRH receptor. P34981. TRHR cells, fluo-8 calcium fluorescence, EC20 TRH enhancement. enhancement, % at 2 µM. 360,000 compounds, 0.66% hits. AID 493056; in the data active means enhancement above about 30%; further: 0% is about no effect
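TRHR-expressing cells loaded with fluo-8 calcium dye were read kinetically (ex 480/em 530) during compound addition, then stimulated with an EC20 of TRH (10 nM final). Enhancement of the Gq-mediated intracellular calcium response was scored.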
TRPML1 inh: inhibitors of human TRPML1 channel; Q9GZU1; TRPML1-inducible cells, Ca2+ dye fluorescence, FDSS; hits give low values; inhibition of EC80 agonist-evoked calcium signal; activity change, negative = inhibition, % (test concentration not listed); 390,000 compounds, 0.02% hits; AID 624415; in the data active means activity change below about -50%; inconclusive means between about -30% and that limit;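 further: stimulus is agonist 54-4 at its EC80 concentration; on the % scale 0 is the no-effect control and ±100 the full control effect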
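Calcium fluorescence in TRPML1-DL cells induced overnight with Tet: a 110 s read after compound pin addition, then a 110 s antagonist read after challenge with 54-4 at 4 uM final (EC80).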
Glioma ERSR ind: inducers of ER stress response in human glioma cells. Potency, µM, for the others: at the top dose activation, hits mostly activators. U87-MG GRP78 promoter luciferase reporter, 16 h. 420,000 compounds, 0.02% hits; further: potency means the concentration at half of the fitted maximal effect; series mostly up to about 76 µM; % of control where 0% means no effect; nearly all actives have a fitted effect of over 35% in size
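ERSR induction read as luciferase luminescence (Bright-Glo, 10 min at room temperature) in stably transfected human U87-MG glioma cells exposed to compounds for 16 h, using GRP78 as sensor.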
TRPML1 ag: agonists of human TRPML1 channel; AID 624414; 410,000 compounds, 0.12% hits; activation, % (test concentration not listed); Q9GZU1; TRPML1-expressing cells, Ca2+ dye fluorescence, FDSS; in the data active means activation above about 50%; inconclusive means mostly about 30% to 49%; further: 0% is about no effect
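Cells: TRPML1-DL, 1X Tet inducer, ~16 h at 37 degrees C/5% CO2. Dye: ABD Ca8 no-wash + quencher, 45-90 min RT. Read: 10 s baseline, compound add, 110 s agonist phase; 54-4 EC80 (4uM final), 110 s antagonist phase.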
TRHR enhancer-2: human TRH receptor allosteric enhancement confirmation | activity change, negative = inhibition, % at 46.1 µM | 970 tested, under 10 active | AID 493076 | TRH receptor cell assay, enhancer confirmation qHTS | shares compounds with TRHR enhancer-1;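 further: compound effect scored on response to added TRH at EC20 of 10 nM; 0% is about no effect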
TRHR agonist-2: confirmation of human TRH receptor agonists; shares compounds with TRHR enhancer-1; TRHR-expressing cells, agonist activation read-out; Potency, µM (highest dose often 46.1 µM), without a hit: at the highest dose activation, actives largely listed as activators; 970 compounds, 8% hits; further: potency means the concentration at half of the fitted maximal effect; 0% is about no effect; nearly all actives have a fitted effect of over 75% in size
* = called active by the depositor; ? = inconclusive; . = no result shown. Unless noted, the call rests on the fitted dose curve; in most records, active means well fitted curve in the direction sought with a large enough effect; inconclusive means small, poorly fitted or top-dose-only effect, or another doubt; inactive means no such curve, though single readings can be large; an effect the other way counts as inactive or inconclusive.

SMILES	TRHR agonist-1	TRHR enhancer-1	TRPML1 inh	Glioma ERSR ind	TRPML1 ag	TRHR enhancer-2	TRHR agonist-2
COc1ccc(Cn2nnnc2CN(CCCN2CCOCC2)Cc2cc3cc(OC)ccc3[nH]c2=O)cc1	0	43*	0	-3%	0	8	-1%
O=C(NNC(=O)c1nn(-c2ccc(F)cc2)ccc1=O)c1ccc(C(F)(F)F)cc1	-1	45*	3	-5%	-1	-7	2%
COc1ccc(NC(=O)c2cc(-c3ccccc3)on2)cc1OC	0	1	10	-7%	0	.	.
CCO[C@H]1OC(C(=O)NC2CC2)=C[C@@H](C)[C@@H]1CCCO	-1	44*	-10	-3%	0	-1	-1%
CCC(C)NC(=O)c1cc2c(=O)n(CC)c3ccccc3c2s1 (configuration not stated)	-1	58*	22	2%	-1	-5	2%
O=C(CN1c2ccccc2Sc2ccccc21)NNC(=O)Nc1ccc(Cl)c(Cl)c1	0	-2	12	4%	1	.	.
CCC1(C2CCN(C(=O)c3ccccc3Cl)CC2)NC(=O)N(CCc2scnc2C)C1=O (configuration not stated)	.	.	.	-2%	.	.	.
COc1ccc(-c2ccc(=O)n(Cc3ccccc3)n2)cc1	0	-1	.	-1%	.	.	.
NC(=O)CSc1nnc(SCc2ccc(F)cc2)s1	31*	0	2	3%	0	-1	2%
O=C(/C=C/c1cn(CC(O)CN2CCCCC2)c2ccccc12)c1cccs1 (configuration not stated)	36*	7	-1	-1%	8	5	?
CCCNC(=O)c1nc(C)n(-c2cc(Cl)ccc2Cl)n1	0	64*	21	-5%	2	1	1%
Cc1ccccc1-c1cc2c(c(OC3CCOC3)c1)OCCN(C(=O)Cn1cccn1)C2 (configuration not stated)	.	.	.	2%	.	.	.
CC(C)(C)n1ncc2c(=O)n(Cc3ccc(OC(F)(F)F)cc3)cnc21	.	.	46	-2%	0	.	.
O=C(N/N=C/c1sc2ccccc2c1O)c1ccccc1	38*	-6	19	-2%	15	1	21µM*
O=C(NCCc1ccc(Cl)cc1)c1cc(=O)[nH]c2ccccc12	-1	43*	25	-1%	0	?	2%
Cc1ccccc1NC(=O)N1CCC(C(=O)c2ccc(F)cc2)CC1	0	1	2	-4%	0	.	.
O=C(Nc1nnc(-c2ccccc2Cl)o1)c1ccco1	0	-1	-18	3%	4	.	.
CCN1CCN(Cc2c(O)ccc3c2O/C(=C\c2ccc(C)cc2)C3=O)CC1	26	-6	42	4%	16	7	?
N#Cc1c(-c2ccccc2)cc(-c2ccc3c(c2)OCO3)[nH]c1=O	-1	53*	42	-2%	4	-6	3%
CCOc1ccccc1CN1CCCC(c2nc(C)ncc2-c2ccc(F)cc2)C1 (configuration not stated)	.	.	.	-5%	.	.	.
CCn1nc(C)cc1C(=O)NCC1CCC2(CCN(Cc3ccccc3F)CC2)O1 (configuration not stated)	.	.	.	-3%	.	.	.
O=C(Cc1cccs1)N=Nc1c(O)[nH]c2ccccc12	-2	43*	-10	13%	0	-4	4%
CCOC(=O)C1CCN(C(=O)c2cc3c(ccc4ccccc43)o2)CC1	-1	42*	-6	-4%	1	-5	2%
Fc1ccc(CNc2ncccn2)cc1	-1	42*	12	-1%	-1	2	-1%
CN(CC(=O)Nc1ccc(F)cc1)C(=O)CSc1nc2ncc(Cl)cc2[nH]1	0	-1	-4	-1%	1	.	.
SMILES	TRHR agonist-1	TRHR enhancer-1	TRPML1 inh	Glioma ERSR ind	TRPML1 ag	TRHR enhancer-2	TRHR agonist-2
COc1cc(-c2cccc(OC)c2OC)cc2c1OCCN(Cc1cn[nH]c1-c1ccc(Cl)cc1)C2	.	.	.	-2%	.	.	.
COc1ccc2nc(N=Nc3ccc(N(C)C)cc3)sc2c1	-1	86*	-19	-10%	0	3	-1%
COc1cc(NC(=S)NCCc2c[nH]c3ccccc23)c(OC)cc1Cl	0	49*	-8	-6%	2	-7	2%
O=C(CC1SC(=Nc2ccc(O)cc2)NC1=O)Nc1ccccc1 (configuration not stated)	0	53*	?	-3%	0	-3	0%
COc1cc(/C=C2\SC(=S)N(NC(=O)c3ccc(O)c(OC)c3)C2=O)ccc1O	45*	3	-9	3%	14	5	?
CCc1nc(CN2CCOc3ccc(C(O)C4CCCCC4)cc3C2)c(C)[nH]1 (configuration not stated)	.	.	.	-4%	.	.	.
COc1cccc(SCC2(O)CCN(C(=O)c3ccc(Cl)cc3)CC2)c1	0	59*	1	-3%	-1	-5	0%
COc1ccc(C(=O)C2CCN(C(=O)c3ccco3)CC2)cc1	0	49*	2	0%	0	?	7%
CCOc1ccc(CC(=O)NCCc2sc3nc(-c4ccc(OC)cc4)nn3c2C)cc1	0	-3	7	-2%	0	.	.
O=c1c(S(=O)(=O)c2ccccc2)cn(Cc2ccc(F)cc2)c2cc(N3CCCC3)c(F)cc12	0	77*	-20	-3%	4	-8	-1%
O=C(Cn1nc(-c2ccccc2)ccc1=O)NCCCN1CCOCC1	0	0	.	-3%	.	.	.
NCCCCC(NC(=O)C1CCCN1C(=O)C1CSSCC(N)C(=O)NC(Cc2ccccc2)C(=O)NC(Cc2ccccc2)C(=O)NC(CCC(N)=O)C(=O)NC(CC(N)=O)C(=O)N1)C(=O)NCC(N)=O (configuration not stated)	.	.	.	4%	.	.	.
Cn1c(N)c(C(=O)COC(=O)CCC2CCCC2)c(=O)n(C)c1=O	0	6	-11	-1%	1	.	.
COc1cccc(C2(CC(=O)N3CCN(c4ccccc4O)CC3)CC(=O)N(C3CCCC3)C2=O)c1 (configuration not stated)	.	.	.	2%	.	.	.
COc1cc(NC(=O)[C@@H](NC(=O)N2CCn3c2nc2ccccc23)C(C)C)cc(OC)c1	0	43*	-4	2%	-1	1	2%
Cc1cc(OCCCCNC(C)C)cc(C(C)C)c1	0	42*	-1	-2%	1	10	2%
COc1ccc(OC)c(-c2csc(NC(=O)Cc3ccccc3OC)n2)c1	1	17	25	0%	2	.	.
